Hit rate of the full screen: of about 5,500 compounds, about 2,000 (36%) were called active. Inconclusive results (about 18%) are left out. Cut-off read from the data, not from the text of the source: active = normalized growth mostly below about 0.91 (no sharp cut-off); inconclusive = no clear call, values can overlap the other calls; inactive = mostly above about 0.92. The list shows a part of the results.
Experiment: chemical genetic growth profiling, strain panel (AID 1159580);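 note: tested at 20 µM; growth read once vehicle control cultures reached saturation at 30 °C; 1 = growth at the plate median or of vehicle wells; lower values mean less growth of the strain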
Conditions: growth OD

Measured: normalized growth

NC(=O)NC(=O)Cc1ccccc1
inactive: S. cerevisiae deletion strains, locus YJR075W, strain HOC1, active compounds read low 1.01 | S. cerevisiae deletion strains, locus YKL009W, strain mrt4, active compounds read low 0.99 | S. cerevisiae deletion strains, locus YKL068W, active compounds read low 0.998 | S. cerevisiae deletion strains, locus YKL085W, strain MDH1 (second series), active compounds read low 0.994 | S. cerevisiae deletion strains, locus YKL085W, strain MDH1, active compounds read low 0.994 | S. cerevisiae deletion strains, locus YKL160W, strain elf1, active compounds read low 0.941 | S. cerevisiae deletion strains, locus YKL190W, strain CNB1, active compounds read low 1.03 | S. cerevisiae deletion strains, locus YKR001C, strain vps1, active compounds read low 0.994 | S. cerevisiae deletion strains, locus YKR026C, strain gcn3, active compounds read low 0.993 | S. cerevisiae deletion strains, locus YKR091W, strain srl3, active compounds read low 0.98 | S. cerevisiae deletion strains, locus YLL001W, strain dnm1, active compounds read low 1.02 | S. cerevisiae deletion strains, locus YLL026W, active compounds read low 0.984 | S. cerevisiae deletion strains, locus YLL041C, strain sdh2, active compounds read low 1 | S. cerevisiae deletion strains, locus YLR027C, strain aat2, active compounds read low 0.988 | S. cerevisiae deletion strains, locus YLR039C, strain RIC1, active compounds read low 1.02 | S. cerevisiae deletion strains, locus YLR058C, strain SHM2, active compounds read low 1.01 | S. cerevisiae deletion strains, locus YLR102C, strain apc9, active compounds read low 0.999 | S. cerevisiae deletion strains, locus YLR113W, strain HOG1, active compounds read low 1.01 | S. cerevisiae deletion strains, locus YLR221C, strain rsa3, active compounds read low 1.03 | S. cerevisiae deletion strains, locus YLR258W, strain gsy2, active compounds read low 0.977 | S. cerevisiae deletion strains, locus YLR262C, strain YPT6 (second series), active compounds read low 0.99 | S. cerevisiae deletion strains, locus YLR262C, strain YPT6, active compounds read low 1.05 | S. cerevisiae deletion strains, locus YLR268W, strain sec22, active compounds read low 0.985 | S. cerevisiae deletion strains, locus YLR320W, strain mms22, active compounds read low 1.02 | S. cerevisiae deletion strains, locus YLR330W, strain CHS5, active compounds read low 1.01 | S. cerevisiae deletion strains, locus YLR342W, strain FKS1 (second series), active compounds read low 1.05 | S. cerevisiae deletion strains, locus YLR342W, strain FKS1, active compounds read low 0.999 | S. cerevisiae deletion strains, locus YLR357W, strain rsc2, active compounds read low 0.949 | S. cerevisiae deletion strains, locus YLR370C, strain arc18, active compounds read low 0.966 | S. cerevisiae deletion strains, locus YLR371W, strain rom2, active compounds read low 0.997 | S. cerevisiae deletion strains, locus YLR384C, strain iki3, active compounds read low 0.982 | S. cerevisiae deletion strains, locus YLR418C, strain cdc73, active compounds read low 0.998 | S. cerevisiae deletion strains, locus YML016C, strain PPZ1, active compounds read low 1.01 | S. cerevisiae deletion strains, locus YML032C, strain rad52, active compounds read low 1 | S. cerevisiae deletion strains, locus YML120C, strain ndi1, active compounds read low 1.01 | S. cerevisiae deletion strains, locus YML124C, strain tub3, active compounds read low 0.996 | S. cerevisiae deletion strains, locus YMR058W, strain fet3, active compounds read low 0.978 | S. cerevisiae deletion strains, locus YMR078C, strain ctf18, active compounds read low 0.997 | S. cerevisiae deletion strains, locus YMR125W, strain sto1, active compounds read low 0.957 | S. cerevisiae deletion strains, locus YMR129W, active compounds read low 0.966 | S. cerevisiae deletion strains, locus YMR205C, strain PFK2, active compounds read low 1.01 | S. cerevisiae deletion strains, locus YMR223W, strain ubp8, active compounds read low 1.01 | S. cerevisiae deletion strains, locus YMR231W, strain pep5, active compounds read low 1 | S. cerevisiae deletion strains, locus YMR263W, strain SAP30, active compounds read low 1.01 | S. cerevisiae deletion strains, locus YMR307W, strain GAS1, active compounds read low 1.08 | S. cerevisiae deletion strains, locus YNL067W, strain RPL9B, active compounds read low 1.02 | S. cerevisiae deletion strains, locus YNL071W, strain lat1, active compounds read low 0.995 | S. cerevisiae deletion strains, locus YNL128W, strain TEP1, active compounds read low 1 | S. cerevisiae deletion strains, locus YNL153C, strain GIM3, active compounds read low 1.03 | S. cerevisiae deletion strains, locus YNL183C, strain NPR1, active compounds read low 0.94 | S. cerevisiae deletion strains, locus YNL209W, strain ssb2, active compounds read low 0.975 | S. cerevisiae deletion strains, locus YNL233W, strain BNI4, active compounds read low 1.01 | S. cerevisiae deletion strains, locus YNL248C, strain rpa49, active compounds read low 0.917 | S. cerevisiae deletion strains, locus YNL250W, strain rad50, active compounds read low 0.992 | S. cerevisiae deletion strains, locus YNL271C, strain bni1, active compounds read low 0.992 | S. cerevisiae deletion strains, locus YNL298W, strain CLA4, active compounds read low 1 | S. cerevisiae deletion strains, locus YNL307C, strain MCK1, active compounds read low 0.994 | S. cerevisiae deletion strains, locus YNL322C, strain KRE1 (second series), active compounds read low 0.965 | S. cerevisiae deletion strains, locus YNL322C, strain KRE1, active compounds read low 1.01 | S. cerevisiae deletion strains, locus YNR049C, strain mso1, active compounds read low 0.962 | S. cerevisiae deletion strains, locus YNR052C, strain pop2, active compounds read low 0.989 | S. cerevisiae deletion strains, locus YOL006C, strain TOP1, active compounds read low 1.14 | S. cerevisiae deletion strains, locus YOL012C, strain htz1 1.28 | S. cerevisiae deletion strains, locus YOL147C, strain pex11, active compounds read low 0.997 | S. cerevisiae deletion strains, locus YOR001W, strain rrp6, active compounds read low 1.02 | S. cerevisiae deletion strains, locus YOR061W, strain CKA2, active compounds read low 1 | S. cerevisiae deletion strains, locus YOR069W, strain VPS5, active compounds read low 1 | S. cerevisiae deletion strains, locus YOR070C, strain gyp1, active compounds read low 0.996 | S. cerevisiae deletion strains, locus YOR080W, strain dia2, active compounds read low 0.986 | S. cerevisiae deletion strains, locus YOR083W, strain WHI5, active compounds read low 0.913 | S. cerevisiae deletion strains, locus YOR106W, strain vam3, active compounds read low 0.96 | S. cerevisiae deletion strains, locus YOR136W, strain idh2, active compounds read low 0.995 | S. cerevisiae deletion strains, locus YOR144C, strain elg1, active compounds read low 0.994 | S. cerevisiae deletion strains, locus YOR184W, strain ser1, active compounds read low 0.988 | S. cerevisiae deletion strains, locus YOR231W, strain MKK1, active compounds read low 0.988 | S. cerevisiae deletion strains, locus YOR265W, strain rbl2, active compounds read low 0.99 | S. cerevisiae deletion strains, locus YOR270C, strain vph1, active compounds read low 0.979 | S. cerevisiae deletion strains, locus YOR290C, strain snf2, active compounds read low 0.936 | S. cerevisiae deletion strains, locus YOR316C, strain cot1, active compounds read low 0.994 | S. cerevisiae deletion strains, locus YPL051W, strain arl3, active compounds read low 0.974 | S. cerevisiae deletion strains, locus YPL055C, strain LGE1, active compounds read low 1.08 | S. cerevisiae deletion strains, locus YPL078C, strain atp4, active compounds read low 0.955 | S. cerevisiae deletion strains, locus YPL106C, strain sse1, active compounds read low 0.992 | S. cerevisiae deletion strains, locus YPL240C, strain hsp82, active compounds read low 0.997 | S. cerevisiae deletion strains, locus YPL241C, strain CIN2, active compounds read low 1.03 | S. cerevisiae deletion strains, locus YPL256C, strain CLN2, active compounds read low 0.96 | S. cerevisiae deletion strains, locus YPR119W, strain clb2, active compounds read low 1 | S. cerevisiae deletion strains, locus YPR141C, strain kar3, active compounds read low 0.988 | S. cerevisiae deletion strains, locus YPR163C, strain tif3, active compounds read low 0.995 | S. cerevisiae deletion strains, locus YPR167C, strain met16, active compounds read low 0.996 | S. cerevisiae deletion strains, strain wtn01, active compounds read low 0.976 | S. cerevisiae strains, strain wild type, active compounds read low 1.06

From PubChem BioAssay AID1159580 (chemical genetic matrix, 2015)
